# Reference: PubChem BioAssay (NCATS)
# Inconclusive results are not listed. Unmarked numbers belong to inactive results. Active and inactive are the calls of the source. Calls follow the shape of the dose curve; as a rule, active = well fitted inhibition curve with a large enough effect; inconclusive = small, poorly fitted or top-dose-only effect; inactive = no such curve, though single readings can be large or run the other way.
# Experiment: qHTS Screen of the MIPE 4.0 Collection Against Ewings Sarcoma (EW8) (AID 1259255); also: nearly all actives have a fitted effect of over 35% in size;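 as to viability: 100% = DMSO-treated cells and 0% = medium-only wells without cells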
# Conditions: EW8 Ewing sarcoma viability, CellTiter-Glo, 48 h; series mostly up to 45.8 µM
# Source text: There is a large unmet medical need for treatments for Ewing sarcoma, a pediatric sarcoma. We sought to identify compounds that inhibited Ewing sarcoma cells in vitro with the goal to then test promising drugs in two drug combinations in vitro to look for synergistic drug combinations. Promising combinations would then proceed to additional validation, including in vivo testing.
# Using the NCATS developed oncology compound library called the Mechanism of Interrogation Plate (MIPE), four Ewing sarcoma cell lines were evaluated (TC32, TC71, RDES, EW8). Compounds, in a 12-point titration series, were incubated with cells for 48 hours and the read out was cell viability (CellTiter-Glo from Promega). These initial experiments were used to select appropriate concentrations of each single agent for subsequent two-drug matrix combinations such that the concentrations in the matrices would span both activity and non-activity.
# Cells, in the log phase of growth, were seeded in 5 uL of RPMI plus 5% FBS, […] L-glutamine, 100 U/ml penicillin and 100 ug/ml streptomycin into 1536-well solid-bottom white tissue culture treated Greiner Bio One Plates (789173-F) using a MultiDrop Combi (Thermofisher Scientific) dispenser and a small sterile cassette. One column was media alone to be used as a :"no cells" control. The plates were then covered with sterilized stainless steel gasketed lids from Kalypsys. After allowing cells to attach for 4 hours, 23 nL of test compound or control (negative control DMSO and positive control 9.2 uM Bortezomib-final) were added from a 1536-well polypropylene compound source plate to each well using a 1536 head pin tool from Kalypsys. Cells were then incubated for 48 hours at 37C, 95% relative humidity and 5% CO2. After 48 hours, plates were removed from the incubator and 3 uL of CellTiter-Glo (Promega) was added using an Aurora Flying Reagent Dispenser Bioraptor. Plates were incubated at room temperature for 10 minutes prior to reading the luminescence on the Viewlux (PerkinElmer). The relative luciferase units are used to calculate the percent activity using the activity of DMSO in the cells and no cells columns for normalization of no inhibition and full inhibition respectively.
# Potency is read from the fitted curve at half-maximal effect.
Compound,Potency,viability
Cc1cc(Nc2cc(N3CCN(C)CC3)nc(Sc3ccc(NC(=O)C4CC4)cc3)n2)n[nH]1,296 nM (active),–
COc1cc(-c2nn(C3CCC(N4CCN(C(C)=O)CC4)CC3)c3ncnc(N)c23)ccc1NC(=O)c1cc2ccccc2n1C (stereo not given),6620 nM (active),–
CC(C)c1ccccc1Cc1cc(C(=O)Nc2ccc(S(=O)(=O)c3ccccc3C(C)(C)C)cc2)c(O)c(O)c1O,8330 nM (active),–
O=C(CCCCCCNC(=O)c1cnc(N(c2ccccc2)c2ccccc2)nc1)NO,4180 nM (active),–
CC(C)CC(=O)Nc1n[nH]c2c1CN(C(=O)C1CCN(C)CC1)C2(C)C,1320 nM (active),–
CCCn1c(=O)c2[nH]c(-c3cnn(Cc4cccc(C(F)(F)F)c4)c3)nc2n(CC)c1=O,inactive,–
O=C(C=Cc1cccnc1)NCCCCC1CCN(C(=O)c2ccccc2)CC1,7.4 nM (active),–
Cc1c(NC(=O)OC[C@@H]2COCCN2)cn2ncnc(Nc3ccc4c(cnn4Cc4cccc(F)c4)c3)c12,1480 nM (active),–
CCCNC(=O)Nc1ccc(Oc2ncnc3cc(OC)c(OC)cc23)cc1Cl,inactive,–
CC1COC2(CCN(c3nc(=O)c4cc(C(F)(F)F)cc([N+](=O)[O-])c4s3)CC2)O1 (stereo not given),inactive,–
CCC1=C[C@@H]2CN(C1)Cc1c([nH]c3ccccc13)[C@@](C(=O)OC)(c1cc3c(cc1OC)N(C)[C@@H]1[C@@](O)(C(=O)OC)[C@H](OC(C)=O)[C@]4(CC)C=CCN5CC[C@]31[C@@H]54)C2,6.6 nM (active),–
COc1c(OCCCN2CCOCC2)ccc2c3n(c(=NC(=O)c4cnc(N)nc4)nc12)CCN3,724 nM (active),–
CC(=O)c1c(C)c2cnc(Nc3ccc(N4CCNCC4)cn3)nc2n(C2CCCC2)c1=O,20900 nM (active),–
O=C(O)CCCc1c[nH]c2ccccc12,inactive,–
NCC(=O)Nc1ccc(-n2nc(C(F)(F)F)cc2-c2ccc3c(ccc4ccccc43)c2)cc1,18700 nM (active),–
CCS(=O)(=O)c1cccc(-c2cc(C(=O)NC3CCN(C)CC3)c(C)c3[nH]c4ncc(C)cc4c23)c1,118 nM (active),–
CCc1c2c(nc3ccc(O)cc13)-c1cc3c(c(=O)n1C2)COC(=O)[C@]3(O)CC,2.1 nM (active),–
NC(=O)Nc1cc(-c2cccc(F)c2)sc1C(=O)N[C@H]1CCCNC1,166 nM (active),–
Cc1ccc(C(=O)Nc2cccc(C(F)(F)F)c2)cc1-c1ccc2nc(NCCN3CCOCC3)ncc2c1,14800 nM (active),–
C1=CCOCc2cc(ccc2OCCN2CCCC2)Nc2nccc(n2)-c2cccc(c2)OCC1,6620 nM (active),–

Compound,Potency,viability
COc1cc(C(=O)NS(=O)(=O)c2ccccc2C)ccc1Cc1cn(C)c2ccc(NC(=O)OC3CCCC3)cc12,16600 nM (active),–
Nc1nc(NCCNc2ncc(-n3ccnc3)c(-c3ccc(Cl)cc3Cl)n2)ccc1[N+](=O)[O-],inactive,–
COc1ccc(F)c(F)c1C(=O)c1cnc(NC2CCN(S(C)(=O)=O)CC2)nc1N,3720 nM (active),–
C[C@@]12O[C@@H](C[C@]1(O)CO)n1c3ccccc3c3c4c(c5c6ccccc6n2c5c31)CNC4=O,296 nM (active),–
CC(C)c1noc(N2CCC(COc3ccc(-c4ccc(S(C)(=O)=O)cc4)nc3)CC2)n1,inactive,–
COc1ccc(CC2c3cc(OC)c(OC)cc3CC[N+]2(C)CCC(=O)OCCCCCOC(=O)CC[N+]2(C)CCc3cc(OC)c(OC)cc3C2Cc2ccc(OC)c(OC)c2)cc1OC (stereo not given),–,117% [at 5.15 µM]
C[C@]12CC[C@H](O)CC1=CCC1C2CC[C@]2(C)C(n3cnc4ccccc43)=CCC12 (stereo not given in full),inactive,–
OCCCNc1cc(-c2ccnc(Nc3cccc(Cl)c3)n2)ccn1,148 nM (active),–
Cc1cc(Nc2cc(CN3CCOCC3)c3nc(C)c(Cc4ccc(Cl)cc4F)n3n2)n[nH]1,3320 nM (active),–
C[C@@H]1COC(Nc2ccc3ncnc(Nc4ccc(OCc5nccs5)c(Cl)c4)c3c2)=N1,20900 nM (active),–
COc1ccc(C=Cc2cc(OC)c(OC)c(OC)c2)cc1O,inactive,–
CC[C@@H]1C(=O)N(C)c2cnc(Nc3ccc(C(=O)NC4CCN(C)CC4)cc3OC)nc2N1C1CCCC1,37.2 nM (active),–
CCC[C@H](NC(=O)C(C#N)=Cc1cccc(Br)n1)c1ccccc1,6620 nM (active),–
CC(C)C[C@H](NC(=O)CNC(=O)c1cc(Cl)ccc1Cl)B(O)O,148 nM (active),–
COc1ccc(-c2cc3c(C)nc(N)nc3n(C3CCC(OCCO)CC3)c2=O)cn1 (stereo not given),66.2 nM (active),–
COc1cc(C(=O)N2CCC(N3CCN(C)CC3)CC2)ccc1Nc1ncc2c(n1)N(C)c1ccccc1C(=O)N2C,9350 nM (active),–
COc1ccc(CC2SC(=O)NC2=O)cc1C(=O)NCc1ccc(C(F)(F)F)cc1 (stereo not given),inactive,–
COC(=O)Nc1ccc(-c2nc(N3CCOCC3)c3cnn(C4CCN(Cc5cccnc5)CC4)c3n2)cc1,83.3 nM (active),–
O=C(Nc1ncc(-c2cc(C(F)F)nn2-c2c(Cl)cccc2Cl)s1)C1CC1,469 nM (active),–
CC(C)c1cnn2c(NCc3ccccc3)cc(N[C@@H](CO)[C@H](O)CO)nc12,372 nM (active),–
